According to PubChem BioAssay AID1159580 (chemical genetic matrix, 2015):
Several values for one entry are separate records, joined by “and”; a condition that tells them apart may be missing. Identical values can stand only once. Hit rate of the full screen: of about 5,500 compounds, about 2,000 (36%) were called active. Not shown: some 18% with an inconclusive outcome. No stated cut-off is given here; in the data, active means normalized growth mostly below about 0.91 (no sharp cut-off); inconclusive means no clear call, values can overlap the other calls; inactive means mostly above about 0.92. Some of the results follow.

Experiment: chemical genetic growth profiling, strain panel (AID 1159580);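 further: tested at 20 µM; growth read once vehicle control cultures reached saturation at 30 °C; 1 = growth at the plate median or of vehicle wells; lower values mean less growth of the strain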
Details: S. cerevisiae deletion strains, growth OD

Measured: normalized growth

COP(=O)(OC)OC=C(Cl)Cl
inactive: locus YAL013W, strain DEP1, hits give low values 0.997 | locus YAL021C, strain ccr4, hits give low values 0.988 | locus YAL026C, strain drs2, hits give low values 0.993 | locus YAL030W, strain snc1, hits give low values 1 | locus YBL061C, strain skt5, hits give low values 0.984 | locus YBR009C, strain hhf1, hits give low values 0.991 | locus YBR021W, strain FUR4, hits give low values 1.05 | locus YBR023C, strain chs3, hits give low values 0.995 | locus YBR171W, strain sec66, hits give low values 1.01 | locus YBR229C, strain ROT2, hits give low values 0.965 | locus YBR231C, strain swc5, hits give low values 0.999 | locus YBR279W, strain paf1, hits give low values 0.992 | locus YCL011C, strain gbp2, hits give low values 0.994 | locus YCL016C, strain dcc1, hits give low values 1.01 | locus YCL029C, strain bik1, hits give low values 0.98 | locus YCL061C, strain MRC1, hits give low values 0.991 | locus YCL069W, strain vba3, hits give low values 1 | locus YCR088W, strain abp1, hits give low values 1 | locus YDL005C, strain med2, hits give low values 0.997 | locus YDL035C, strain GPR1, hits give low values 0.977 | locus YDL040C, strain nat1, hits give low values 0.989 | locus YDL074C, strain BRE1, hits give low values 0.957 | locus YDL101C, strain DUN1, hits give low values 0.964 | locus YDL134C, strain PPH21, hits give low values 0.983 | locus YDL185W, strain tfp1, hits give low values 0.947 | locus YDL192W, strain arf1, hits give low values 0.983 | locus YDR001C, strain nth1, hits give low values 0.998 | locus YDR069C, strain doa4, hits give low values 0.975 | locus YDR101C, strain arx1, hits give low values 0.986 | locus YDR137W, strain rgp1, hits give low values 0.982 | locus YDR150W, strain NUM1, hits give low values 0.985 | locus YDR159W, strain sac3, hits give low values 0.965 | locus YDR162C, strain NBP2, hits give low values 0.981 | locus YDR195W, strain ref2 0.933 | locus YDR297W, strain sur2, hits give low values 0.99 | locus YDR318W, strain mcm21, hits give low values 0.983 | locus YDR334W, strain swr1, hits give low values 1.01 | locus YDR335W, strain msn5, hits give low values 0.995 | locus YDR388W, hits give low values 0.995 | locus YDR392W, strain spt3, hits give low values 1 | locus YDR502C, strain sam2, hits give low values 0.993 | locus YEL003W, strain gim4, hits give low values 0.991 | locus YEL037C, strain rad23, hits give low values 0.986 | locus YEL061C, strain CIN8 (second series), hits give low values 0.984 | locus YEL061C, strain CIN8, hits give low values 0.989 | locus YER015W, strain faa2, hits give low values 0.982 | locus YER016W, strain bim1, hits give low values 0.99 | locus YER110C, hits give low values 0.969 | locus YER111C, strain swi4, hits give low values 0.989 | locus YER155C, strain BEM2 (second series), hits give low values 0.998 | locus YER155C, strain BEM2, hits give low values 0.991 | locus YER167W, strain BCK2, hits give low values 0.988 | locus YFR010W, strain ubp6, hits give low values 0.994 | locus YGL078C, strain dbp3, hits give low values 0.986 | locus YGL086W, strain mad1, hits give low values 0.994 | locus YGL167C, strain pmr1, hits give low values 0.994 | locus YGL173C, strain kem1, hits give low values 0.986 | locus YGL227W, strain vid30, hits give low values 0.991 | locus YGL240W, strain doc1, hits give low values 0.978 | locus YGL248W, strain PDE1, hits give low values 0.982 | locus YGL253W, strain hxk2, hits give low values 0.998 | locus YGR078C, strain PAC10, hits give low values 0.989 | locus YGR135W, strain pre9, hits give low values 0.993 | locus YGR229C, strain SMI1, hits give low values 1.01 | locus YGR252W, strain gcn5, hits give low values 0.998 | locus YHR013C, strain ard1, hits give low values 0.974 | locus YHR027C, strain rpn1, hits give low values 1.01 | locus YHR030C, strain SLT2, hits give low values 1.01 and 1.02 | locus YHR079C, strain IRE1 (second series), hits give low values 0.982 | locus YHR079C, strain IRE1, hits give low values 1.05 | locus YHR094C, strain hxt1, hits give low values 0.993 | locus YHR129C, strain ARP1, hits give low values 0.976 | locus YHR142W, strain chs7, hits give low values 0.989 | locus YHR200W, strain rpn10, hits give low values 0.989 | locus YIL066C, strain RNR3, hits give low values 1 | locus YIL073C, strain SPO22, hits give low values 1.06 | locus YIL125W, strain kgd1, hits give low values 0.98 | locus YIR030C, strain dcg1, hits give low values 0.988 | locus YJL092W, strain hpr5, hits give low values 1 | locus YJL095W, strain BCK1 (second series), hits give low values 0.996 | locus YJL095W, strain BCK1, hits give low values 1.01 and 1.03 | locus YJL115W, strain asf1, hits give low values 0.998 | locus YJL129C, strain trk1, hits give low values 1.01 | locus YJL134W, strain LCB3, hits give low values 1 | locus YJL154C, strain vps35, hits give low values 0.997 | locus YJL164C, strain tpk1, hits give low values 0.992 | locus YJL166W, strain qcr8, hits give low values 0.992 | locus YJL168C, strain set2, hits give low values 0.981 | locus YJL187C, strain SWE1 (second series), hits give low values 0.976 | locus YJL187C, strain SWE1, hits give low values 1 | locus YJR043C, strain POL32, hits give low values 0.988 | locus YJR066W, strain TOR1, hits give low values 0.981
